# From PubChem
# Shown are actives, neighbours in structure and some others; about 10% of the full set was active somewhere.
# GLA spleen mod – inhibitors or activators of human alpha-galactosidase in spleen homogenate | Potency, µM (series often up to 80 µM), hits mostly inhibitors | actives 0.008% (n = 240,000) | human spleen homogenate, 4MU-alpha-Gal fluorescence, 40 min | AID 2107 | P06280
#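 Inhibition or activation of alpha-galactosidase in human spleen homogenate is scored by 4-MU fluorescence after 40 min at 37C, pH 5.0, with 1 mM substrate. AC50s come from concentration-response fitted to the Hill equation.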
# GLA inh pH 4.5 – blocks human alpha-galactosidase A at pH 4.5. purified enzyme, 4-MU-alpha-Gal fluorescence, pH 4.5. activity change, negative = inhibition, % at 105 µM. 230,000 tested, under 10 active
# HPGD inh – HPGD (human) dehydrogenase inhibition. P15428. actives 4.3% (n = 150,000). purified HPGD, NADH fluorescence kinetic, PGE2 substrate. Potency, µM, actives largely listed as inhibitors. AID 894; active means well fitted inhibition curve with a large enough effect, not every such curve was filed as active; inconclusive means small, poorly fitted or top-dose-only effect, or another doubt; inactive means no such curve, though single readings can be large or run the other way
# Target sequence (P15428 whole entry, looked up): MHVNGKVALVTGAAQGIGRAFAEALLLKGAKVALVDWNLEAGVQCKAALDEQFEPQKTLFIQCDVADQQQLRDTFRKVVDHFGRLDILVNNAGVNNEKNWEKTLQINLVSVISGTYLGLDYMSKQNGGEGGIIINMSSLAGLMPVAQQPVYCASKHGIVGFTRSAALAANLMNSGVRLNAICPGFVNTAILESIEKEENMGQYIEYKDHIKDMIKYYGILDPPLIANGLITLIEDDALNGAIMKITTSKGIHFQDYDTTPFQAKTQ
#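 NADH formation kinetics: reaction with 30 uM PGE2 and 1 mM NAD+ (final), 20 nM enzyme, Tris-HCl pH 8 with Tween 20, after 15 min compound preincubation at room temperature. Fluorescence change, last versus first of five reads.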
# 12-hLO inh – 12-hLO (ALOX12) enzyme inhibition; P18054; purified 12-hLO, xylenol orange hydroperoxide absorbance; Potency, µM (top dose mostly 57.1 µM), most hits filed as inhibitors; actives 0.12% (n = 150,000); further: nearly all actives have a fitted effect of over 55% in size
#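 Hydroperoxide output read as Fe(III)-xylenol orange absorbance, 573-to-405 nm ratio, after 30 min reaction with 40 uM arachidonic acid. Enzyme: 150 nM purified human 12hLO, 15 min compound preincubation; 25 mM Hepes pH 7.0, room temperature.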
# ALDH1A1 inh – ALDH1A1 (human) enzyme inhibition; Purified ALDH1A1, NADH fluorescence, propionaldehyde substrate; AID 1030; actives 7.3% (n = 220,000); P00352; Potency, µM (titrated, usually from 75.3 µM), actives largely listed as inhibitors; active means well fitted inhibition curve with a large enough effect, not every such curve was filed as active; inconclusive means small, poorly fitted or top-dose-only effect, or another doubt; inactive means no such curve, though single readings can be large or run the other way
# PNC inhibitor – blocks assembly of the perinucleolar compartment | activity change (PNC), negative = inhibition, % at 10 µM | PC3M PTB-GFP, PNC prevalence imaging, 16 h; stronger effect = lower value | actives 3.1% (n = 140,000);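 active means readout at or below -70, meaning at least 70% loss of cells showing the perinucleolar compartment, a nuclear body marking cancer cells; inconclusive means readout between -30 and a set limit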
#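 PC3M cells stably expressing PTB-GFP, 750–1000 cells/well, treated 16 h at 37 °C with compound (23 nl of library stock), in duplicate. After paraformaldehyde fixation and Hoechst stain, imaged at 20x; PNC prevalence scored by image analysis.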
# Hits are given with their value; n = inactive; u = inconclusive; x = no result given; ! = a repeat was not active; [ ] = another dose, or the depositor's remark. Unless noted, the call rests on the fitted dose curve; in most records, active means well fitted curve in the direction sought with a large enough effect; inconclusive means small, poorly fitted or top-dose-only effect, or another doubt; inactive means no such curve, though single readings can be large; an effect the other way counts as inactive or inconclusive.
SMILES,GLA spleen mod,GLA inh pH 4.5,HPGD inh,12-hLO inh,ALDH1A1 inh,PNC inhibitor
CCCN1CC[C@@H]2c3cc(O)ccc3CC[C@H]21,x,x,x,n,x,x
Cc1ccccc1-n1c(-c2ccc([N+](=O)[O-])cc2)nc2ccccc2c1=O,n,n,n,n,7.94µM,n
C=C(Cl)CCl,n,x,n,n,20µM,x
O=C(c1cc(-c2ccccc2)on1)N1CCC2(CC1)OCCO2,n,n,x,x,n,x
O=C1NC(=O)C(=Cc2ccc(OCCOc3ccc([N+](=O)[O-])cc3)cc2)C(=O)N1,n,n,x,x,18µM,x
COc1ccc(C(=O)C2CCCN(C3CSCCSC3)C2)c(OC)c1 (configuration not stated),n,n,x,x,14.1µM,x
O=C(O)c1cccc([As]=[As]c2cccc(C(=O)O)c2)c1 (configuration not stated),x,x,n,n[11.4 µM],n[13.5 µM],x
Cc1[nH]cnc1CCN,n,n,n,n,n,x
COc1ccc2cc1Oc1ccc(cc1)CC1c3cc(c(OC)cc3CCN1C)Oc1c(OC)c(OC)cc3c1C(C2)N(C)CC3 (configuration not stated),n,n,n,n,n,x
Cc1cccc(-n2c(-c3ccc([N+](=O)[O-])cc3)nc3ccccc3c2=O)c1,n,n,n,n,u,n
Cn1cc(NC(=O)CCl)cn1,n,n,x,x,18µM,x
Cc1cccc(N2C(=O)NC(=O)/C(=C/c3ccc([N+](=O)[O-])o3)C2=O)c1,n,n,12.6µM,n,n,n
ClCC(Cl)Cl,n,x,n,n,n,x
COc1ccc(CN2C(=O)NC(=O)/C(=C\c3cccc(OC)c3OC)C2=O)cc1,n,n,x,x,u,x
N#CC(C#N)=Cc1ccc([N+](=O)[O-])c(O)c1,n,n,16µM,n[0.00818 µM],16µM,x
O=C(O)c1cccc2nc3ccccc3nc12,n,x,x,x,u,x
CN1C(=O)/C(=C\c2ccc(N3CCCCC3)o2)C(=O)NC1=S,n,n,n,n,u,u
CCOP(=O)(OCC)C(NC(=O)c1cccc([N+](=O)[O-])c1)C(Cl)(Cl)Cl (configuration not stated),n,n,x,x,x,x
Cc1nonc1-c1nc(-c2nonc2N)n[nH]1,n,n,14.1µM,n,n,n
O=[N+]([O-])C(Br)Br,n,x,u,n,1.41µM,x
O=C(c1cc2ccccn2n1)N1CCC2(CC1)OCCO2,n,n,n,n,u,u
CCOC(=O)c1ccc(N=Cc2c(O)n(-c3ccc(OC)cc3)c(=S)[nH]c2=O)cc1,n,n,x,x,u,x
COc1cc(N2CCOCC2)ccc1/C=C1\C(=O)NC(=O)N(Cc2cccs2)C1=O,n,n,x,x,u,x
Cc1nc2c(=O)n(C)c(=O)nc-2n(C)n1,n,n,n,n,n,-93
O=c1c2ccccc2nc(-c2ccc([N+](=O)[O-])cc2)n1-c1ccccc1,n,n,n,n,3.16µM,n
SMILES,GLA spleen mod,GLA inh pH 4.5,HPGD inh,12-hLO inh,ALDH1A1 inh,PNC inhibitor
CC1=C2C(=CO[C@H](C)[C@H]2C)C(=O)C(C(=O)O)=C1O,n,n,n,x,n,x
Clc1ccccc1CNC1CN2CCC1CC2 (configuration not stated),n,n,n,n,n,u
O=Cc1ccccc1,n,x,n,n,3.16µM,x
COc1ccc(-c2nc3ccccc3c(=O)n2-c2ccc(OC)cc2)cc1,n,n,x,x,11.2µM,x
ClC(Cl)(Cl)C(Cl)(Cl)Cl,n,x,n,n,n,x
O=C1NC(=O)N(c2cccc(F)c2)C(=O)/C1=C/c1ccc(N2CCOCC2)cc1,n,n,x,x,5µM,x
O=C(Cl)/C=C/C(=O)Cl,n,x,n,n,n,x
COC(=O)CCCc1[se]c2ccccc2c1I,n,n,22µM,n[0.00818 µM],32µM,x
CN1C(=O)/C(=C\c2ccc(N3CCCCCC3)cc2)C(=O)NC1=S,n,n,x,x,0.071µM,x
CCC(=Nc1ccc(OC)cc1OC)c1c(O)n(C2CCCCC2)c(=O)[nH]c1=O,n,n,28µM,n,u,n
